Experimental data taken from PubChem BioAssay AID1345082 (National Center for Advancing Translational Sciences (NCATS), 2018).
The whole screen tested about 94,000 compounds, of which about 4,000 (4.3%) were called active. Entries that show only a call come without a potency. Roughly 29% stayed inconclusive and do not appear here. The call rests on the fitted dose curve; in most records, active means well fitted inhibition curve with a large enough effect; inconclusive means small, poorly fitted or top-dose-only effect; inactive means no such curve, though single readings can be large or run the other way. Many of the other results were omitted from the sample, so actives are more common in it than they were.

Experiment: Cytotoxic Profiling in NIH 3T3 Cell Line of Diverse Libraries Using Quantitative High-Throughput Screening; further: nearly all actives have a fitted effect of over 55% in size
Settings: NIH 3T3 viability, CellTiter-Glo ATP luminescence, 48-72 h; series mostly up to 96.7 µM
Description: Cell-based phenotypic screening is a commonly used approach to discover biological pathways, novel drug targets, chemical probes and high-quality hit-to-lead molecules. Many hits identified from high-throughput screening campaign are ruled out through a series of follow-up potency, selectivity/specificity, and cytotoxicity assays. Prioritization of molecules with little or no cytotoxicity for a more in-depth downstream evaluation influence the future direction of projects, so cytotoxicity profiling of the screening libraries at early stage is essential for increasing the likelihood of candidate success. In this study, we analyzed results from a cell-based cytotoxicity screening campaign, comprising nearly 10,000 compounds in NCATS annotated libraries, and over 100,000 compounds in a diversity library, evaluated in four normal cell lines (HEK 293, NIH 3T3, CRL-7250 and HaCat) and a cancer cell line (KB 3-1, a HeLa subline) with overall screening outcomes, hit rates, pan-activity and selectivity. For the annotated library, we also examined the primary targets and mechanistic pathways regularly associated with cell death. To our knowledge, this is the first study to use high-throughput screening to profile large libraries for cytotoxicity assessment in both normal and cancer cell lines. In summary, the results generated here constitutes a valuable resource for the scientific community and provides insight on identifying cytotoxic compounds with particular mechanisms of action, and prioritizing compounds with suitable cytotoxicity profile for further evaluation.
NIH 3T3 cells were seeded into white 1536-well plates using a Multidrop Combi peristaltic dispenser (ThermoFisher, Waltham, MA) at a density of 400 cells/well in 5 uL of medium respectively. A pintool (Kalypsys) was used to transfer 23 nL of compound solution to the 1536-well assay plates. After 48 or 72 hr incubation at 37 degree Celsius, 5% CO2 and 95% humidity, 2.5 uL of CellTiter-Glo (Promega) was dispensed into each well using a dispenser (Aspect Automation, St. Paul, MN) with solenoid valves (Lee Valves, Westbrook CT). Plates were left at room temperature for 10 min before imaging the ATP-coupled luminescence using a ViewLux microplate imager (PerkinElmer, Waltham, MA).
Potency means the concentration at half of the fitted maximal effect.

| SMILES | Potency |
| --- | --- |
| O=C1CCN(C(=O)Cc2c[nH]c3ccccc23)CCCCCCN1 | inactive |
| COc1ccc(-c2ccc3ncc(Nc4ccc(C(F)(F)F)cc4)n3n2)cn1 | 79.4 µM (active) |
| Cc1noc(C)c1CC(=O)N1CCC(c2n[nH]c(=O)n2Cc2ccc(F)cc2)CC1 | inactive |
| Cc1ccnc(N2CC[C@@H]3[C@@H](CCC(=O)N3CCc3ccccn3)C2)n1 | inactive |
| O=C(Nc1cc(F)ccc1F)N1CCC(Oc2ncccc2C(=O)N2CCCCC2)C1 (stereo unspecified) | inactive |
| COc1ccccc1CN1C(=O)COC[C@@H]1[C@H](O)c1ccc(NC(=O)c2ccc(C#N)cc2)cc1 | 44.7 µM (active) |
| Cc1cccc(C)c1NC(=O)CN1C(=O)NC(c2ccc(Cl)cc2)C2=C1COC2=O (stereo unspecified) | inactive |
| Cc1oc(-c2cccc(Oc3ccccc3)c2)nc1CN1CCOC(CCN)C1 (stereo unspecified) | 25.1 µM (active) |
| COc1ccc(CC(=O)NC[C@@H]2C=C(C)[C@H](Cc3nc4ccncc4[nH]3)C[C@H]2C(C)C)cc1 | inactive |
| CCN1CCN(CCNC(=O)C2Cn3cccc3C(=O)N2Cc2cccnc2)CC1 (stereo unspecified) | inactive |
| O=C(Nc1ccc2ncnc(N3CCCCC3)c2c1)c1ccc2c(c1)OCO2 | inactive |
| CC(=O)NCCC(=O)N1Cc2ccccc2CC2(CCCCN2CC2CCNC2)C1 (stereo unspecified) | inactive |
| CC(C)(C)c1coc([C@@H]2COCCN2Cc2ccc(F)cc2)n1 | inactive |
| CN(c1ccccc1)c1cc(=O)c2ccnc(Nc3cccc([S+](C)(=O)[O-])c3)c2o1 | 8.91 µM (active) |
| O=C1CC2(CCN(C(=O)C3CCN(C(=O)c4ccccc4Cl)CC3)CC2)Oc2ccccc2N1 | inactive |
| C[S+](=O)([O-])N1Cc2ccccc2OC2(CCN(C(=O)Cc3cccc(O)c3)CC2)C1 | inactive |
| CN1CCC(N2CC[C@H](c3nc4ccccc4s3)C2)CC1 | 35.5 µM (active) |
| O=C(Cc1ccc(F)cc1)NC1CCN(c2nc3ncccc3o2)C1 (stereo unspecified) | inactive |
| O=[S+]([O-])(c1cccc(C(F)(F)F)c1)N1CCC2(CCN(CCc3ccccc3)c3ccccc3O2)CC1 | inactive |
| Cc1ccc(-n2cccn2)c(CN2CCC(CNS(C)(=O)=O)C2)c1 (stereo unspecified) | inactive |
| O=C(NCc1ccc(F)cc1F)c1nnn2c1COC(c1ccc(Br)cc1)C2 (stereo unspecified) | inactive |
| O=C(NCCn1cnc2ccccc2c1=O)C1CC(=O)N(c2n[nH]c3ccccc23)C1 (stereo unspecified) | inactive |
| O=C(NCc1nc(-c2ncccn2)no1)[C@H]1CNC[C@@H](C(=O)N2CCCC2)C1 | inactive |
| O=C(NCc1cccnc1)C1CCCN(c2cnn(Cc3ccccc3)c(=O)c2)C1 (stereo unspecified) | inactive |

| SMILES | Potency |
| --- | --- |
| Cc1cnc(C2CCC2)n1CCNS(=O)(=O)c1cc(F)ccc1F | inactive |
| COc1ccc(-c2[nH]ncc2CN2CCCC(C(=O)NCc3ccccc3)CCNC(=O)CC2)cc1 (stereo unspecified) | inactive |
| CS(=O)(=O)N1C[C@H]2CCN(C(=O)c3ccc(=O)[nH]c3)C[C@H]21 | inactive |
| CCC(CC)NC(=O)C1Cn2cccc2C(=O)N1Cc1cccnc1 (stereo unspecified) | inactive |
| COCC(=O)NCCC1CCN(C(=O)Nc2cc(F)cc(F)c2)CC1 | inactive |
| CNC(=O)[C@@H]1CN(C(=O)c2cccc(OC)c2)C[C@H]1COC | inactive |
| COc1ccc(CN2CCc3oc(C)c(C(=O)NCCN4CCCC4)c3C2)cc1 | inactive |
| O=C(NC1CCN(c2cc(-c3ccccc3)[nH]n2)CC1)c1cccs1 | inactive |
| CCN1c2cc(C(=O)NCc3cccc(F)c3)ccc2C(=O)N2CCCCCC21 (stereo unspecified) | inactive |
| O=C(NCc1ccccc1)c1ccc2nc(-c3ccnc(Cl)c3)oc2c1 | inactive |
| CCCN1CCCC2(CCN(C(=O)C(=O)c3cccn3C)C2)C1=O (stereo unspecified) | inactive |
| Cc1ccc(C2Cn3nnc(-c4noc(-c5ccccc5C)n4)c3CO2)cc1 (stereo unspecified) | inactive |
| COc1cccc(-c2cc(C(=O)Nc3cccc(Cl)c3)c3cnn(C)c3n2)c1 | inactive |
| Cc1ccc(NC(=O)N[C@@H]2C=C(C(=O)NCCC(N)=O)C[C@@H](O)[C@@H]2O)cc1 | inactive |
| CCc1cc(=O)n(CC(=O)Nc2cccc(C(C)=O)c2)c(-c2ccccc2)n1 | 35.5 µM (active) |
| CCNC(=O)N[C@H]1[C@H](O)[C@@H](N(C)CCc2ccccn2)[C@@H]2OC[C@H]1O2 | inactive |
| Cc1oc2ccn(Cc3ccccc3F)c(=O)c2c1C(=O)NCCCN1CCCCC1C (stereo unspecified) | 39.8 µM (active) |
| CC[C@H]1CN(S(C)(=O)=O)CC[C@H]1CC(=O)NCc1ccco1 | inactive |
| CC(C)C(=O)N1CCOc2ccc(CN3CCc4ccccc4C3)cc2C1 | inactive |
| Cc1noc(C)c1-c1nccc2c(=O)cc(N3CCOCC3)oc12 | 100 µM (active) |
| O=C(Nc1cccc(Cl)c1)[C@@H]1C[C@H](c2ccc(F)cc2)N([S+](=O)([O-])C2CC2)C1 | 79.4 µM (active) |
| CC(=O)N1CCC2(CC1)CN(C(=O)Cc1cccc(Cl)c1)CCO2 | inactive |
| O=C(NC1CCCN(Cc2ccc(-c3cncnc3)cc2)C1)c1ccccc1 (stereo unspecified) | inactive |
| CC(=O)Nc1ccc(C2(C(=O)NCCCN3CCOCC3)CCCCC2)cc1 | inactive |

| SMILES | Potency |
| --- | --- |
| CNC(=O)[C@@H]1CN(C(=O)c2n[nH]c3ccccc23)C[C@H]1COC | inactive |
| O=C(NCCc1ccc(Cl)cc1)c1ccc2oc(-c3cccnc3)nc2c1 | inactive |
| Cc1ccc(F)cc1S(=O)(=O)N1CCn2c(nn(CC3CC3)c2=O)C1 | inactive |
| O=C(NCc1ccc(C(F)(F)F)cc1)c1ccc2nnc(-c3ccc(C(F)(F)F)cc3)n2c1 | 31.6 µM (active) |
| O=C(NCc1ccc(F)cc1)C1CCN(c2nccc(Nc3ccccc3F)n2)CC1 | 44.7 µM (active) |
| CC(=O)NC1(C)CCN(Cc2cnc(-c3ccc4c(ccn4C)c3)s2)CC1 | inactive |
| COc1ccc2ccc(OCc3nc(C(=O)N4CCC(=O)NCC4C)co3)cc2c1 (stereo unspecified) | inactive |
| CS(=O)(=O)c1ccc(CN2CCOC(c3cccnc3)C2)cc1 (stereo unspecified) | inactive |
| c1ccc2sc(C3CCCN(Cc4cc5n(n4)CCNC5)C3)nc2c1 (stereo unspecified) | inactive |
| Cc1[nH]ncc1CNC(=O)C1CCN(c2cnn(CC3CC3)c(=O)c2)C1 (stereo unspecified) | inactive |
| COc1ccc(CN2C(=O)CO[C@H]3CN(Cc4cccnc4)C[C@H]32)cc1 | inactive |
| O=C(c1cnccn1)N1CCC[C@H](n2c(=O)n(CC3CC3)c3cccnc32)C1 | inactive |
| O=C(NCC1CCN(c2cc(-c3ccc(Cl)cc3)[nH]n2)CC1)c1ccc2nc[nH]c2c1 | 35.5 µM (active) |
| COCCNc1ncc(C(=O)O)c(C)n1 | inactive |
| Cc1ccccc1NC(=O)Nc1ccnn1C1CCN(C(=O)CCN)CC1 | inactive |
| N[C@H]1CCN2C(=O)c3cc(-c4ccc(F)cc4F)ccc3NC(=O)[C@H]12 | 112 µM (active) |
| Cc1ccc(C(=O)N2C[C@@H](CO)[C@H](c3ccncc3)C2)c(C)c1 | inactive |
| CCCc1nc(NCC(c2ccccn2)N2CCOCC2)c2cnn(C)c2n1 (stereo unspecified) | inactive |
| c1cncc(-c2cnc([C@@H]3COCCN3Cc3cnc4ccccc4c3)[nH]2)c1 | inactive |
| CC(C)NC(=O)C1CCC(=O)N1C1CCN(C(=O)c2ccc3c(c2)OCO3)CC1 (stereo unspecified) | inactive |
| Cn1ccc(Nc2cc3c(cn2)CN(CCc2ccccc2)CCN3)n1 | 79.4 µM (active) |
| CSCCNC(=O)c1cc(-c2ccc(Cl)nc2)nc2c1cnn2C | inactive |
| CC(C)CN1CCOC[C@H](Oc2ccc(S(C)(=O)=O)cc2)C1 | inactive |
| CN(Cc1nccn1C)C(=O)c1cc(CN2CCC(Cc3ccccc3)CC2)on1 | inactive |

| SMILES | Potency |
| --- | --- |
| CC(=O)N[C@@H]1CN(Cc2cn[nH]c2-c2ccc(F)cc2)C[C@H]1CO | inactive |
| O=C(NCc1ccc2c(c1)OCO2)C1CN(C2CCCCC2)C(=O)N1 (stereo unspecified) | inactive |
| O=C(c1cccc(F)c1)N1CCC(CCOc2ccc(F)cc2)C1 (stereo unspecified) | 39.8 µM (active) |
| Cc1cc(Cl)ccc1-c1ccc(CN)cc1 | 31.6 µM (active) |
| CC(C)NC(=O)C1(CCO)CC12CCOCC2 (stereo unspecified) | inactive |
| O=[S+]([O-])(c1ccccc1)N1CCCC2(CC(c3ccccn3)=NO2)C1 (stereo unspecified) | inactive |
| COC(=O)[C@@H]1Cc2c([nH]c3ccccc23)[C@H]2C[C@H](NCCNC(C)=O)C[C@@H](c3ccc(C)cc3)N21 | 25.1 µM (active) |
| Cc1ccc(-c2cc3c(=O)n(CCNC(=O)Cc4c[nH]c5ccccc45)ccn3n2)cc1C | inactive |
| COc1cc(NC(=O)Cn2nc3n(c2=O)CCCCC3)cc(OC)c1OC | inactive |
| Cc1ccccc1CNC(=O)CN1C(=O)C2(CCNCC2)Nc2ccccc21 | inactive |
| C[S+](=O)([O-])N1CCC2(C1)N=C(c1ccccn1)C(=O)N2 (stereo unspecified) | inactive |
| O=C(NC1CCOC1)c1ccc2oc(-c3ccc(C(F)(F)F)cc3)nc2c1 (stereo unspecified) | inactive |
| O=C(Nc1ccccc1)O[C@@H]1CO[C@H]2[C@@H]1OC[C@@H]2NS(=O)(=O)c1cccc2cccnc12 | inactive |
| COCCNC(=O)C1CCCN(Cc2cccc(-c3cccs3)c2)C1 (stereo unspecified) | inactive |
| O=C1CCN([C@@H]2CCC[C@H]2O)c2cc3c(cc2CN1Cc1ccccc1)OCO3 | inactive |
| COc1ccc(-c2cccc(C(=O)NCc3cccc(Cl)c3)c2)nn1 | 35.5 µM (active) |
| Cc1nc2scc(CC(=O)NC(C)C)n2c(=O)c1-c1cc(C)n(-c2cccc(Cl)c2)n1 | inactive |
| CC(C)NC(=O)C(C)[C@@H]1CC[C@@]2(C)CC[C@H](N[S+](C)(=O)[O-])[C@@H](C)[C@@H]2[C@H]1O (stereo partly specified) | inactive |
| CCc1cc(C(=O)N2CCC(Oc3ccccc3)(C(=O)O)CC2)cs1 | inactive |
| Cn1ncc2c(C(=O)NCC(F)(F)F)cc(-c3ccc(C(F)(F)F)cc3)nc21 | inactive |
| COc1ccccc1C(=O)N1CCC2(CC1)C(=NC1CCCCC1)NC(=O)N2c1cccnc1 | inactive |
| CCOCCNC(=O)C1CCCCN1Cc1ccc(-c2cc(F)ccc2OC)cc1 (stereo unspecified) | 39.8 µM (active) |
| O=C(CCNc1cnc2cnccn12)NC1CCN(Cc2ccccc2)CC1 | inactive |
| CNC(=O)[C@H]1C[C@H](Oc2ccccc2)CN1C(=O)c1cc(-c2ccccc2)n[nH]1 | inactive |
